# From PubChem
# The full list was thinned out, with hits kept by preference.
# Shiga toxin inh = inhibitors of Shiga toxin in Vero cells. Vero cells, Shiga toxin protein synthesis inhibition reporter. inhibition, % at 38.7 µM. 9.2% of 290,000 active; in the data active = inhibition mostly above about 28%, no sharp cut-off; inactive = mostly below about 43%; also: 0% is about no effect
# Giardia FBPA inh = blocks Giardia fructose-bisphosphate aldolase activity. 0.71% of 290,000 active. purified Giardia FBPA. A8B2U2. Potency, µM (top dose mostly 59.6 µM), inactives show at the top dose activity, negative = inhibition, hits mostly inhibitors; also: potency is read from the fitted curve at half-maximal effect; % is scaled to controls: 0 for no effect and ±100 for the full control effect; nearly all actives have a fitted effect of over 55% in size
#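 40 nM FBPA preincubated 10 min at RT with compound (up to 57.5 uM final), then substrate plus GAPDH/TPI/NAD/arsenate coupling and diaphorase/resazurin added. Fluorescence read after 20 min at RT, 525/598 nm.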
# LmPK inhibitor = LmPK (Leishmania mexicana) enzyme inhibition. Q27686. 0.37% of 290,000 active. purified LmPK, Kinase-Glo ATP luminescence, 1 h. Potency, µM (series often up to 57.5 µM), for the others: top-dose activity change, negative = inhibition, hits mostly inhibitors; also: potency is read from the fitted curve at half-maximal effect; % is scaled to controls: 0 for no effect and ±100 for the full control effect
# Target sequence (Q27686 whole entry, looked up): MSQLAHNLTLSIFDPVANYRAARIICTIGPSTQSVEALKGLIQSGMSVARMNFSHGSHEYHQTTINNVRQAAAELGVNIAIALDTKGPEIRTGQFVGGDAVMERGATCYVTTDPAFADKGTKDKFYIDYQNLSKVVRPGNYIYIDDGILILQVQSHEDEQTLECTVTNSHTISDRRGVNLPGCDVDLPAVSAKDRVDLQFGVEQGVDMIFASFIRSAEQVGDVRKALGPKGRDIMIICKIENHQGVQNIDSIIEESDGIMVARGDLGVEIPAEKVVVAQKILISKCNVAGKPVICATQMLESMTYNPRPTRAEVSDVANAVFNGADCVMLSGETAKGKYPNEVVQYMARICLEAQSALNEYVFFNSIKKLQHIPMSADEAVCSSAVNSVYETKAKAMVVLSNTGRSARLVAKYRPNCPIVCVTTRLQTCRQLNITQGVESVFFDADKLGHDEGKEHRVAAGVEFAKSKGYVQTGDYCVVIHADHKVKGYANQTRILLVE
#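 0.1 nM LmPK, 0.5 mM PEP, 0.1 mM ADP; 50 mM imidazole pH 7.2, 7 mM MgCl2, 50 mM KCl; 1 h RT. Kinase-Glo luminescence readout, normalized to no-enzyme (full inhibition) and uninhibited wells.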
# CHX counter = counter-screen hit for Shiga toxin inhibitors, cycloheximide. max response, %. cell reporter, cycloheximide protein synthesis inhibition counterscreen. 12% of 300,000 active; in the data active = max response mostly above about 13%, no sharp cut-off; inactive = mostly below about 14%; also: read at 38.3 µM for the half of the compounds with a filed dose; 0% is about no effect
# RE007 growth inh = less growth of the S. pombe RE007 Vpr strain; Potency, µM (doses to about 92.2 µM), without a hit: at the top dose activity change, negative = less growth, actives largely listed as inhibitors; 0.21% of 360,000 active; S. pombe RE007 Vpr strain, BacTiter-Glo ATP luminescence, 24 h; AID 651644; active = well fitted falling curve with a large enough effect; inconclusive = small, poorly fitted or top-dose-only effect; inactive = no such curve, though single readings can be large or run the other way; also: potency is read from the fitted curve at half-maximal effect; % is scaled to controls: 0 for no effect and ±100 for the full control effect; nearly all actives have a fitted effect of over 50% in size
#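 Fission yeast strain RE007, carrying one chromosomally integrated HIV-1 vpr copy, was seeded at OD 0.01 in PMG+AL medium with 23 nL pinned compound. After 24 h at 30 °C and 99% humidity, viability was read by BacTiter-Glo luminescence.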
# TbPYK inhibitor = inhibitors of Trypanosoma brucei pyruvate kinase; Q57TT1; TbPYK enzyme, Kinase-Glo Plus ATP luminescence, 45 min; Potency, µM (series often up to 76.8 µM), for inactives: top-dose activity, negative = inhibition, hits mostly inhibitors; 0.12% of 410,000 active; AID 624173; also: potency is read from the fitted curve at half-maximal effect; % is scaled to controls: 0 for no effect and ±100 for the full control effect; nearly all actives have a fitted effect of over 50% in size
#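 Activity of T. brucei pyruvate kinase was followed by Kinase-Glo Plus luminescence after the enzyme reacted 45 min at room temperature with 130 uM ADP (final) and substrate. Test compounds were added before ADP at multiple concentrations.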
# Starred values were filed as active, the others as inactive; u = inconclusive; x = no result given; + = active, no number; [ ] = another dose, or the depositor's remark. Unless noted, calls follow the shape of the dose curve; as a rule, active = well fitted curve in the direction sought with a large enough effect; inconclusive = small, poorly fitted or top-dose-only effect, or another doubt; inactive = no such curve, though single readings can be large; an effect the other way counts as inactive or inconclusive.
SMILES,Shiga toxin inh,Giardia FBPA inh,LmPK inhibitor,CHX counter,RE007 growth inh,TbPYK inhibitor
COc1ccc(C(=S)N2CCN(c3ccccc3C)CC2)cc1,14.0,1.2%,4.9%,-1.4,10.5%,-11.1%
CN(C)c1ccc(-c2nc3ccccc3n2C)cc1,15.1,-11.9%,12.6µM*,24.2*,u,u
Cc1ccccc1NC(=O)CSc1cn(CC(=O)N2CCCCCC2)c2ccccc12,x,x,x,x,x,2.8%
CC1(C)CC(=O)C2=C(C1)NC(=S)C(C#N)C21CCCCC1 (configuration not stated),-3.6,u,-11.4%,-1.6,-12.8%,2.82µM*
C/C(=N\NC(=O)c1csc(C)c1C)c1ccco1,62.3*,-9.7%,14.1µM*,37.2*,3.3%,-22.9%
CCOc1ccc(-c2nnc(-c3ccc(OC)cc3)o2)cc1,8.8,5.3%,3.1%,-0.6,-6.9%,-6.1%
CC(C)(C)c1ccc(C(=O)NC2(C(F)(F)F)C(=O)Nc3c2c(=O)[nH]c(=O)n3-c2ccccc2)cc1 (configuration not stated),x,x,x,x,x,-1.5%
Cc1ccc(NC(=O)CSc2nc3n[nH]c(C)c3c(=N)n2-c2ccccc2C)cc1C,x,x,x,x,x,-4.9%
O=[N+]([O-])c1ccc2nc(-c3ccccc3)cc(-c3ccccc3)c2c1,-7.5,1.5%,5.6%,-2.5,-11.7%,-1.0%
CCC(C)c1ccc(NC(=O)N2CCN(C(=O)C3CCCO3)CC2)cc1 (configuration not stated),-3.0,-16.6%,-2.1%,1.4,-5.1%,1.7%
CCCCCn1c(CCCNC(=O)c2cccc(C)c2)nc2ccccc21,x,x,x,x,x,-0.5%
Cc1ccc(S(=O)(=O)NCC(=O)N2CCN(c3ccc(F)cc3)CC2)cc1,-7.8,x,1.6%,-2.4,23.3%,-9.7%
C[C@H](NC(=O)OC(C)(C)C)c1nnc(SCc2ccc(Cl)cc2Cl)o1,x,x,x,x,x,3.4%
Cc1ccc(NC(=O)c2cc(-c3cc(C)c(C)cc3O)n[nH]2)cc1C,9.2,5.2%,5.6%,15.5*,4.4%,-6.8%
O=C(Nc1nc2ccsc2c(=O)s1)c1ccc(Cl)cc1,88.2*,2.4%,-11.2%,30.1*,-0.5%,-7.0%
Cc1cc(C)cc(NC(=O)c2ccc(CSc3nnc(C)s3)cc2)c1,79.9*,-1.7%,-0.1%,29.2*,-14.6%,0.9%
CCN(C(=S)NC(=O)c1ccccc1Br)C1CCCCC1,-1.6,0.0%,3.0%,-2.7,-5.7%,-5.6%
COc1cc(C(O)c2nc(-c3cccc(C#N)c3)cs2)ccc1F (configuration not stated),x,x,x,x,27.5%,-0.5%
O=C(CNc1cccc2ccccc12)N/N=C/c1ccc([N+](=O)[O-])o1,14.4,u,1.9%,10.4*,-7.7%,3.0%
O=C(CCNS(=O)(=O)c1ccc2c(c1)CCCC(=O)N2)Nc1cccc(Cl)c1,x,x,x,x,x,-5.2%
COc1ccc(CNC(=O)c2noc3c2CCCC3)cc1,113.6*,6.2%,-3.2%,28.2*,u,1.8%
O=C(CSc1nnc(-c2cccc(F)c2)o1)N1CCOCC1,-6.5,2.9%,-8.1%,5.7,5.9%,6.4%
C[C@@]1(O)CCOC(=O)C1,x,-8.7%[21.7 µM],x,x,x,x
COCC(C)n1c(C)cc(C(=O)CSc2nnc(N)s2)c1C (configuration not stated),37.4,-7.1%,-2.9%,24.2*,-6.3%,-23.2%
CC(C)CC1OC(C(C)C)Cc2[nH]c(=S)[nH]c(=O)c21 (configuration not stated),x,x,x,x,-1.6%,-0.4%
SMILES,Shiga toxin inh,Giardia FBPA inh,LmPK inhibitor,CHX counter,RE007 growth inh,TbPYK inhibitor
O=C(CSc1ccccc1)NC1CCCCCCC1,61.7*,0.7%,1.2%,40.2*,24.2%,-1.7%
CN(/N=C/c1ccc2c(c1)OCO2)c1ccccc1,127.1*,-9.8%,-9.2%,95.1*,-13.2%,-18.4%
COc1ccc(NC(=O)CSc2nc3ccccc3n2CC(=O)N(C)C2CCCCC2)cc1,x,x,x,x,x,5.7%
COc1ccc(-n2cc3c(-c4cccc(Br)c4)nnc(C)c3n2)cc1,24.9,0.4%,4.8%,-2.5,7.4%,-3.9%
CN(C)C(=O)c1ccc(COc2ccccc2Br)o1,86.2*,0.9%,-4.6%,43.0*,-9.4%,-2.0%
COc1ccc(N2CCN(C(=O)CSc3ccccc3)CC2)cc1,32.2,-10.1%,6.9%,16.9,-6.2%,2.1%
COc1ccccc1C1=NOC(CN2C(=O)c3ccccc3S2(=O)=O)C1 (configuration not stated),146.2*,-2.9%,-2.7%,52.6*,9.2%,-2.5%
Cc1cc(NC(=O)c2ccc3c(c2)C(=O)N(CC(C)C)C3=O)no1,40.4,4.0%,5.1%,4.0,-5.9%,-4.1%
CCCCc1ccc(NC(=O)CSc2nnc3[nH]c(=O)cc(C)n23)cc1,x,x,x,x,x,-6.4%
O=C(CCSc1ccc(Cl)cc1)N1CCN(c2ncccn2)CC1,37.7,1.8%,1.4%,16.7*,-17.3%,-10.7%
CC(=O)c1ccc(N2CCN(S(=O)(=O)c3ccc(-c4coc(C)n4)cc3)CC2)cc1,x,x,x,x,x,1.9%
Nc1nc(N)c2sc3nc4c(cc3c2n1)CCC4,52.0,0.1%,-16.5%,25.5*,-8.7%,-20.2%
O=c1ccn(-c2cccc(C(F)(F)F)c2)nc1-c1ccn(-c2ccccc2)n1,-18.3,31.6µM*,1.3%,9.8,0.0%,-2.3%
Cn1nc(-c2ccc(Cl)cc2)cc1NC(=O)Nc1ccccc1,65.8*,2.0%,-0.5%,31.4*,0.8%,2.6%
CC(OC(=O)c1ccncc1)C(=O)Nc1cc(S(=O)(=O)N2CCCCC2)ccc1Cl (configuration not stated),6.1,-1.3%,3.1%,-2.5,-16.4%,2.9%
COc1ccc(/C=N/Nc2nc(=O)[nH]nc2C)cc1OC,65.6*,u,u,33.1*,-2.5%,-7.0%
Cc1ccc(-c2cc(-c3nnc(SCC(=O)NCC(C)C)n3N)c3ccccc3n2)cc1,28.7,5.7%,5.2%,35.7*,20.1%,-0.7%
C#CCOC(=O)CN1C(=O)c2cccc3cccc(c23)C1=O,41.1,5.4%,11.6%,17.8*,-12.0%,-1.7%
COc1ccc(OC)c(CNc2ncnc3onc(-c4ccc(Cl)cc4)c23)c1,x,x,x,x,x,-5.2%
COc1ccc(B(O)O)cc1,x,-0.2%,x,x,x,x
COC(=O)CNC(=O)COC(=O)/C=C/c1cccs1,32.5,1.4%,1.8%,1.2,23.9%,-1.5%
CSc1cccc(NC(=O)c2ccc(Cl)nc2)c1,61.1*,x,-1.0%,40.2*,-2.6%,34.1%
CSc1nc(Cl)cc(Nc2ccc(O)cc2)n1,63.4,-3.4%,1.0%,42.4*,3.6%,2.6%
C=CCSc1nnc2c(n1)OC(c1ccco1)Nc1ccccc1-2 (configuration not stated),+,u,-3.2%,40.2*,4.0%,3.1%
